From paper PMC12864922, “TDP-43 directly inhibits mRNA accumulation in neurites through modulation of mRNA stability”
Whole data set: some 9,900 sequences, median “r (bound/input frequency ratio)” near 0.7, cut for the highest 2% near 6.5. This is one part of a sample in which the highest values are shown more often than they occur.

B1: ENSMUSG00000028439.39|Fam219a|34:40 (ssRNA)
RNA: GGGAGUUCUACAGUCCGACGAUCGCUUCGAUAUCCGCAUGCUACAUUGCUUCCUCCUAUGGUAGGACGUGUACCUCACACACAUCAAGGAGCCGGAGAAACCAAAACCGGGUCUGUCUCCAGCCCCGGGGCUGAGGAGGGGUGGGCACUGUUUGUUCGGUUACUUGGGGGGAACCACACCCAAGCACCCUGCCACCUCUCCUAUAGCUGCAGUCAGGGGGGCAGCACUGAAGGCCAGGAGGCCAAAUGUAAGCGUUGGGUGAAGGGAUCACAGGGCCGGAAGGUUGGCCCCAGCCAGUGAAGCCUCUUGCGGUCGCACUAGUGUGGAAUUCUCGGGUGUCAAGG
B2: ENSMUSG00000043670.69|Diras1|133:138 (ssRNA)
RNA: GGGAGUUCUACAGUCCGACGAUCGCUUCGAUAUCCGCAUGCUACCAUUCUAUCUGCACCCCACAACCACACACUGGAGGUUUGAUCCCUGUGGAUCUGAAAACAGGGACCUGGCUAAGGAACUGCUCAUCCCAGUCAGGCCCAGAGAGGUUACCUUGCCUCUCCAUCUCUGUCCCACACACCCCAGCCAUGCCCACUGUCCCUGUCCCUCACAUUCUAUCACUGUGACCUCUGGGGAGUGCCCAUUGACCUCAUCUUCCUUCACUAAUAUCUUAUUUCUUUCACCUGAUCCUGUCCUUUCCCCCUCUUGCGGUCGCACUAGUGUGGAAUUCUCGGGUGUCAAGG
B3: ENSMUSG00000028439.112|Fam219a (ssRNA)
RNA: GGGAGUUCUACAGUCCGACGAUCGCUUCGAUAUCCGCAUGCUACAAAGGGAUACUGUCUCUCCAUUAGAUAACUCCUUCCACUGUCUCCCUCCCCCGCUUUCUUACUUUCUGAGGGUUGGGAAGGUAAGAUGGGCCUUAGAGAGAAGCCAGGUUUGGGGAUGGUAUGACCUGUUCUCACCGGUCUCUAACCAGUGCAUCUGUCUCUCUGCCUCAUCCCCACACCGCCCUGCCACCCCCAGUCUUCUGUCUAUUGGUUCCAGGCUGGAAGCAAGAGAUAAGGCUGGCCUCCUGUGCCCCAUUGCCUCUUGCGGUCGCACUAGUGUGGAAUUCUCGGGUGUCAAGG
B4: ENSMUSG00000032194.3|Kank2 (ssRNA)
RNA: GGGAGUUCUACAGUCCGACGAUCGCUUCGAUAUCCGCAUGCUAUCAGACUACGAGAGUCCGGCUUCGUCUUCAGCCGAGGAGUGAAUACAGGGAGGAGCCAGUGAGUCCCCCAGGACCCACCAGCCACAAGCCACGCAUCAAACCGUCCCUCCUCCAUCCCUCUGUCCCAUUCUGCCUCGGCAUUCCUCAGCCCCUGAACUUCCCUGAGGGAGCCCUGACAUCUACCAGGCUCAAGCUCCUGGAAGCCUUUCCCAGCACCCUGGGUUCAAAGCCAGAAAGCCAAGCUACAUUCUCCUCCCAGUCUCUUGCGGUCGCACUAGUGUGGAAUUCUCGGGUGUCAAGG
B5: ENSMUSG00000031028.174|Tub|17:22 (ssRNA)
RNA: GGGAGUUCUACAGUCCGACGAUCGCUUCGAUAUCCGCAUGCUAAGAGGUAGCGGACCUCACACACGUUCACCAACAGCAAUGCUGAUCCCUGAGUAUAGGGCACAUGUCUCUUGGUUACCUCACUGGUUAAUGGCAGAGUUGAGAACCUCAAAUUCUUUUGUUCCUACUGUUGCCCAGAAACUAGACUCUCUGACCUGCUAGGGUCUAUUCUGCAUGUCCUUUCUCUUCCCAGUUCCAGAGAUGAAACCCCUCCGAGUUAAUGUAUAAGGUUGGAAACCUUUCAGUAGGGAAUCAGGCAGUUCCUCUUGCGGUCGCACUAGUGUGGAAUUCUCGGGUGUCAAGG
B6: ENSMUSG00000029028.255|Lrrc47 (ssRNA)
RNA: GGGAGUUCUACAGUCCGACGAUCGCUUCGAUAUCCGCAUGCUAGCUCACAGGUCCCUUUGAGUGGCUGUGGCAAGUACUCACCUACUAAGUGUUUAGGGUGGAGCUAUCCUGUGCUCACCCUGUCUCCCCCCAGUUCCUGCUGUUCCCUCCAGCCCAGCCCAGCCCAGGUGUGAGAUUCAUUGAGAUUUUUGAAACUGUUUUUACAGAUUCAAGCAGAACGCCUCUUUGUUCUAAUAAAAACCCUUGGUAACGACAUCUCUGCAUCAGCAGCCUUAGCACAUGCGUCUCCCAGGACAGUGUUGCUCUUGCGGUCGCACUAGUGUGGAAUUCUCGGGUGUCAAGG
B7: ENSMUSG00000029636.271|Wasf3|45:50 (ssRNA)
RNA: GGGAGUUCUACAGUCCGACGAUCGCUUCGAUAUCCGCAUGCUAAGUGAAAGCCCAUGUGCAAGCCCCUCCCUACGCCCUGCUUUGGCCACACACUGAGUGCUCUGUGCUGCGCCAUGGCCAUCCUGGAGCCUGCGCACACGUGGCCGCUGCUGUGACUCGCUGUCCUUGGUAAUUGGUGAGAGGCUUUUUCUUUCUUUCUCAGUUCUGCUUUUCCACACUGAGACCCACCAUGUUGACAUCAUCCUCGCGACGUUGACAUUUGAGCCUUUUGUUCUGUCUCCCAUGUGCCCUGUAGAACCCAGCUCUUGCGGUCGCACUAGUGUGGAAUUCUCGGGUGUCAAGG
B8: ENSMUSG00000022095.270|Fam160b2 (ssRNA)
RNA: GGGAGUUCUACAGUCCGACGAUCGCUUCGAUAUCCGCAUGCUAAGAGCGAGCUAUGAAUGAAUGUGAGUGUGUGUGUGUGUGUGUGUGAGAGAGAGAGAGAGAGAGAGAGAGCUGUGAGUACACAUGGGUGCUGGUGUGGGACAGGAGCAGAUCUUGGUGGAGUGGGUCUACACUUGAGAUUUGUACUCGUUUGAGAGGCUGGGCAAUACUCAAUGCACUUUGGCAUUUGCAUGGUGUCUUCACAACAGCACAGCAAUAAACAUUGUGAUUGUGUGGACAUGCUGACUCUCCCCAGUCUGCUUCUCUUGCGGUCGCACUAGUGUGGAAUUCUCGGGUGUCAAGG
B9: ENSMUSG00000022095.269|Fam160b2|31:51;98:102;234:239 (ssRNA)
RNA: GGGAGUUCUACAGUCCGACGAUCGCUUCGAUAUCCGCAUGCUAAGAGAGAGAGCGAGCUAUGAAUGAAUGUGACACACACACACACACACACACAGAGAGAGAGAGAGAGAGAGAGAGCUGUGAGUACACAUGGGUGCUGCACACGGACAGGAGCAGAUCUUGGUGGAGUGGGUCUACACUUGAGAUUUGUACUCGUUUGAGAGGCUGGGCAAUACUCAAUGCACUUUGGCAUUUGCAUGGUGUCUUCACAACAGCACAGCAAUAAACAUUGUGAUACACACGACAUGCUGACUCUCCCCAGUCUCUUGCGGUCGCACUAGUGUGGAAUUCUCGGGUGUCAAGG

Each binder was assayed against TDP-43 (Homo sapiens, UniProt Q13148 1-414) (assay: RNA Bind-n-Seq with designed 260-mer pool; 25 mM Tris-HCl, 150 mM KCl, 3 mM MgCl2, BSA (printed 500 mg/mL), 20 units/mL SUPERase IN; pH not stated; 500 nM RNA pool, 1 h, 4 C; TDP-43 5, 50, 500 nM; high values mean tight binding). Details: protein: recombinant; tags: SBP (GST cleaved off with PreScission; pGEX-GST-SBP).
Outline: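 Duplicate measurements used two independent batches of recombinant SBP-tagged TDP-43, which was captured on streptavidin beads at 5, 50 or 500 nM. The beads were incubated with 500 nM of an in vitro-transcribed 260-nt 3′ UTR oligo pool for 1 h at 4 °C in 25 mM Tris-HCl, 150 mM KCl, 3 mM MgCl2, BSA and SUPERase IN. After washing, biotin elution, reverse transcription, PCR amplification and sequencing, binding was expressed as R: each oligo's normalized read abundance in the bound sample over its abundance in input.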

TDP-43, sequence (Q13148 whole entry): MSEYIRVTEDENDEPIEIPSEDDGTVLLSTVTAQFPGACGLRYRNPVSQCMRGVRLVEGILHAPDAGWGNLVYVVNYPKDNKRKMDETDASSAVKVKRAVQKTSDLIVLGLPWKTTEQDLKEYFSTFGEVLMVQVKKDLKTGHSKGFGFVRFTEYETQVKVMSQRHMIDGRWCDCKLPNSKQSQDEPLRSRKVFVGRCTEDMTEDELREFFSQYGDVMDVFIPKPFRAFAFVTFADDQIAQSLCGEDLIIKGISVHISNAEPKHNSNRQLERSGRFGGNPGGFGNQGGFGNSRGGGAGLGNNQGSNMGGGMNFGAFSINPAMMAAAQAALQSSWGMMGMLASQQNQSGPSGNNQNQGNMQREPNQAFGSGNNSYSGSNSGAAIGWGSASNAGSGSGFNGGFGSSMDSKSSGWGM

| Binder | binding signal |
| --- | --- |
| B1 | 1.29 R (bound/input frequency ratio) |
| B2 | 2.03 R (bound/input frequency ratio) |
| B3 | 0.71 R (bound/input frequency ratio) |
| B4 | 1.4 R (bound/input frequency ratio) |
| B5 | 0.553 R (bound/input frequency ratio) |
| B6 | 0.69 R (bound/input frequency ratio) |
| B7 | 0.821 R (bound/input frequency ratio) |
| B8 | 7.19 R (bound/input frequency ratio) |
| B9 | 4.63 R (bound/input frequency ratio) |
